In all, about 340,000 compounds went through this assay and about 1,300 (0.38%) were called active.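 How the source made its calls: active means maximum activity change below -70%; inconclusive means maximum activity change between -70% and -50%; inactive means maximum activity change above -50%.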 What follows is part of a selection rich in actives, with near analogues and random picks from the rest.
The compounds below were run against Voltage-gated inwardly rectifying potassium channel KCNH2 (Homo sapiens) (UniProt Q12809) (assay: qHTS for Inhibitors of KCHN2 3.1: Wildtype qHTS). Conditions: U2OS, BacMam KCNH2, thallium flux FluxOr; at 1.84 µM; active compounds read low.
Sequence of Voltage-gated inwardly rectifying potassium channel KCNH2 (Homo sapiens) (Q12809 whole entry, looked up): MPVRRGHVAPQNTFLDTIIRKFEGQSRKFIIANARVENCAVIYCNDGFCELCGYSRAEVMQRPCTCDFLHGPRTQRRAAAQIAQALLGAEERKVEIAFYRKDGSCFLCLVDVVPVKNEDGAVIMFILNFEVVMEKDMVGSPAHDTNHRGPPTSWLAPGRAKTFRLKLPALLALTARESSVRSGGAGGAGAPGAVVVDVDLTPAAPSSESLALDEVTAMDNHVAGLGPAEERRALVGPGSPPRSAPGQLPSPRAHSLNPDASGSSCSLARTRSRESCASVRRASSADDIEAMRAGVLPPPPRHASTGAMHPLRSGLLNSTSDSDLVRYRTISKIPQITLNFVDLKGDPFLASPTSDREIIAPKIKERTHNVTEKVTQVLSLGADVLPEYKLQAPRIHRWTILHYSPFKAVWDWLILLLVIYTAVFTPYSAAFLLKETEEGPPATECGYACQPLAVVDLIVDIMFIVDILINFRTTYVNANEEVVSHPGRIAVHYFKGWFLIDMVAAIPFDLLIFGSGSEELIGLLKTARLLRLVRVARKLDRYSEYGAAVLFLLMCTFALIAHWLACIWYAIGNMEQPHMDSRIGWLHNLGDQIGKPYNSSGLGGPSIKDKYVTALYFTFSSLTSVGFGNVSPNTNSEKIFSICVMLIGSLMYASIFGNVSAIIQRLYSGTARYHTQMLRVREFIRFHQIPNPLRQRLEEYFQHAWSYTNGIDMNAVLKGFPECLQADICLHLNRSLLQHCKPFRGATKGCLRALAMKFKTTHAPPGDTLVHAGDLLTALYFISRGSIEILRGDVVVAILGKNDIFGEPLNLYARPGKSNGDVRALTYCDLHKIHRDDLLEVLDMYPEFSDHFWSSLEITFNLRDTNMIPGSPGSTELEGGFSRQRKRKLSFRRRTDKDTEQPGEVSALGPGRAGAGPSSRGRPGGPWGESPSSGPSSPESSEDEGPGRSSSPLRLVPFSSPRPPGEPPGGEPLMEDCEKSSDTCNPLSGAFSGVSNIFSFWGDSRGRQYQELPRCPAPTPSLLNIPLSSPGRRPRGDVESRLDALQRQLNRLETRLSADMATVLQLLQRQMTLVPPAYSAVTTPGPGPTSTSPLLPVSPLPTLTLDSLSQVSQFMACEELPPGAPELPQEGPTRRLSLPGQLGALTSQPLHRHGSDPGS
How it was run: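 U2OS cells transduced with wild-type KCNH2 virus are loaded with FluxOr dye for 45 min, and thallium flux is measured in kinetic reads before and after stimulation buffer. Rate constants are normalized to DMSO controls.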
For `CCOC(=O)C1CCN(C(=O)c2ccc3c(=O)n4nc(Nc5ccccc5CC)sc4nc3c2)CC1`, the activity change was -22.8% (inactive).
`O=C(Oc1ccccc1)c1ccc2nccnc2c1` was tested, and the activity change was -169% (active).
For `CCCc1c(C)nc2scc(-c3ccc(Cl)cc3)n2c1=O`, the activity change was -21.6% (inactive).
For `N#Cc1ccc(CN2CCN(CC(=O)Nc3ccccc3C(=O)NC3CC3)CC2)cc1`, the activity change was -89.2% (active).
In the case of `CCN(CC)C(=O)C1=C(C)N(Cc2ccc(F)cc2)C(=O)C(CC(=O)NCc2cccc3ccccc23)C1` (stereo not drawn), the activity change is reported as 6.51% (inactive).
For `CC1(C)CC(=O)C=C(c2ccc(COC(=O)c3cc(F)cc(F)c3)cc2)C1=O`, the activity change was -3.02% (inactive).
For `OCC1OC(n2cnc3c(N4CCCC4)ncnc32)C(O)C1O` (stereo not drawn), the activity change was -11.6% (inactive).
For `Cc1ccccc1Nc1nc(N)nc(CN2CCN(c3ccccn3)CC2)n1`, the activity change was 15.1% (inactive).
`CCOc1ccc(C2c3[nH]c4ccccc4c3CCN2Cc2cccn2-c2ncccn2)cc1` (stereo not drawn) was tested, and the activity change was -74.4% (active).
In the case of `CCCNC(=O)c1ccc(N2CCC3(CC2)CC(c2ccc(Cl)cc2)=NO3)c([N+](=O)[O-])c1`, the activity change is reported as -85.9% (active).
`O=S(=O)(NCCCN1CCOCC1)c1ccc(F)c(Cl)c1` was tested, and the activity change was 4.11% (inactive).
`COc1ccc(C=C2CCC3C(CCCC34OCCO4)C2=O)cc1` (stereo not drawn) was tested, and the activity change was 7.34% (inactive).
For `COc1ccc(CC(=O)Nc2c(C(N)=O)oc3ccccc23)cc1`, the activity change was 26.6% (inactive).
With `O=C(NCC(c1cccs1)N1CCOCC1)c1cc(-c2ccccn2)nc2ccccc12` (stereo not drawn) the activity change was 0.99% (inactive).
`O=C(c1ccc(CS(=O)Cc2ccccc2Cl)o1)N1CCN(c2ccccc2)CC1` (stereo not drawn) was tested, and the activity change was 7.11% (inactive).
For `Cc1ccc(S(=O)(=O)/N=C2\C=C(NS(=O)(=O)c3ccc(C)cc3)C(=O)c3ccccc32)cc1`, the activity change was 1.35% (inactive).
`COc1ccc(C(=O)NCCn2nc(C)cc2C)cc1OC1CCN(C(C)=O)CC1` was tested, and the activity change was 3.09% (inactive).
For `CCC(c1nnnn1C1CCCC1)N(Cc1cccs1)Cc1cc2cccc(C)c2[nH]c1=O` (stereo not drawn), the activity change was -3.98% (inactive).
For `CC(C)N=C1CCCC1C(=S)SSC(=S)C1CCCC1=NC(C)C` (stereo not drawn), the activity change was -26.8% (inactive).
In the case of `CC1(C)Cc2cccc(OCC(=O)Nc3nccs3)c2O1`, the activity change is reported as -0.616% (inactive).
`Cc1ccc(S(=O)(=O)NN=C2CC(C)(C)CC(=O)C2(C)C)cc1` was tested, and the activity change was -3.73% (inactive).
For `CSc1ncc(C(=O)Nc2ccc(C)cc2C)c(C)n1`, the activity change was -213% (active).
In the case of `Cc1noc(C)c1COc1cccc(C(=O)Nc2cccnc2)c1`, the activity change is reported as 7.71% (inactive).
In the case of `C[C@H]1CCC(=O)N([C@H](CSc2ccccc2)Cc2ccccc2)CC1`, the activity change is reported as 9.67% (inactive).
`O=C(CSc1nnc(-c2cccnc2)n1Cc1ccco1)c1ccc(Cl)c(Cl)c1` was tested, and the activity change was 1.21% (inactive).
For `COc1ccc(-c2ccc3[nH]c4c(c3c2)CCN2C[C@H]3[C@H](C)ON(C)[C@H]3C[C@@H]42)cc1`, the activity change was -1.03% (inactive).
In the case of `O=Nc1c(O)cc(O)c2ccccc12`, the activity change is reported as -0.133% (inactive).
In the case of `CCc1ccc2ncc(C(=O)c3ccccc3)c(N3CCOCC3)c2c1`, the activity change is reported as 5.15% (inactive).
For `CC1=C(N2CCN(c3ncccn3)CC2)CCC1=O`, the activity change was 2.31% (inactive).
`O=C1c2ccccc2C(O)N1Cc1ccccc1Cl` (stereo not drawn) was tested, and the activity change was 23.3% (inactive).
With `CCOc1ccc(CCNC(=O)COC(=O)c2ccc(C)c(S(=O)(=O)N3CCOCC3)c2)cc1OCC` the activity change was -0.902% (inactive).
With `O=C1CN(C(=O)COC(=O)c2cnc(Cl)c(Cl)c2)c2ccccc2N1` the activity change was 8.42% (inactive).
With `COc1ccc(CN2C[C@H]3CON(C)[C@H]3C[C@H]2c2ccc(-c3cccc(F)c3)cc2)cc1` the activity change was -20.5% (inactive).
With `CCN1CCN(CC(=O)Nc2sc3c(c2C#N)CCC3)CC1` the activity change was 5.2% (inactive).
With `CCC(=O)N1CCN(c2ccccc2NC(=O)COc2cccc(C)c2C)CC1` the activity change was -214% (active).
With `Cc1cc(NC(=O)c2ccco2)c(=O)n(Cc2c(F)cccc2Cl)c1` the activity change was -11.4% (inactive).
With `CC(Sc1nnc(CNC(=O)c2ccccc2F)n1C)C(=O)Nc1nccs1` (stereo not drawn) the activity change was -161% (active).
For `CCOC(=O)C1(CCOc2ccccc2)CCN(Cc2cc(OC)cc(OC)c2)CC1`, the activity change was -109% (active).
`COc1ccc(NC(=O)CN(C)C(=O)c2cc(C)oc2C)cc1` was tested, and the activity change was -15.3% (inactive).
For `OC(COc1ccc(CN2CCSCC2)cc1)CN1CCCCC1` (stereo not drawn), the activity change was -2.59% (inactive).
With `CCOC(=O)c1ccccc1CN1C(=O)c2ccccc2S1(=O)=O` the activity change was -3.26% (inactive).
`CC1CN(C(=O)CCC(=O)NCc2cccnc2)c2ccccc2O1` (stereo not drawn) was tested, and the activity change was -2.13% (inactive).
In the case of `C=CCNC(=S)N1CCc2[nH]c3ccccc3c2C1`, the activity change is reported as 1.48% (inactive).
On the % scale 0 is the no-effect control and ±100 the full control effect.
